# Source: PubChem
# POLH inh: inhibitors of human DNA polymerase eta | Q9Y253 | recombinant Pol eta, fluorescent DNA replication assay | Potency, µM (series often up to 114 µM), without a hit: at the highest dose activity change, negative = inhibition, actives largely listed as inhibitors | 1.2% of 390,000 active | AID 588591; further: potency means the concentration at half of the fitted maximal effect; on the % scale 0 is the no-effect control and ±100 the full control effect
#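 Pol eta (10 nM) was preincubated with compounds for 15 min at room temperature, after which fluorescent replication substrate (50 nM final) was added to start the reaction. Fluorescence was read kinetically at 0 and 10 min.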
# POLK inh: DNA polymerase kappa (human) inhibition. Q9UBT6. AID 588579. 0.53% of 400,000 active. Potency, µM (titrated, usually from 107 µM), without a hit: at the highest dose activity, negative = inhibition, actives largely listed as inhibitors. purified Pol kappa, fluorescent DNA synthesis assay, 10 min; further: potency means the concentration at half of the fitted maximal effect; on the % scale 0 is the no-effect control and ±100 the full control effect
#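 10 nM Pol kappa preincubated 15 min at room temperature with compounds, then reaction started with substrate at 50 nM final. Fluorescence read kinetically at 0 and 10 min; buffer-only wells served as negative control.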
# POLB inh: DNA polymerase beta (human) inhibition; Pol beta primer extension/strand displacement, fluorescence kinetic; AID 485314; 1.3% of 340,000 active; P06746; Potency, µM (top dose mostly 114 µM), without a hit: at the highest dose activity change, negative = inhibition, actives largely listed as inhibitors; further: potency means the concentration at half of the fitted maximal effect; on the % scale 0 is the no-effect control and ±100 the full control effect
#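 10 nM enzyme + cpd, 15 min RT; start with substrate 50 nM final; read 0 min and after 10 min RT. Corrected, normalized data; 4-parameter Hill curve fit.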
# PI5P4Ka inh: PI5P4K alpha (human) kinase inhibition | PI5P4Kalpha enzyme, ADP-Glo luminescence, 60 min; active compounds read low | 1.2% of 330,000 active | AID 652105 | max response, %; active means max response of -50% or lower; inconclusive means between -30% and -50%; inactive means -30% or higher; further: value at the top dose of about 77 µM; on the % scale 0 is the no-effect control and ±100 the full control effect
#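 Compounds were pin-transferred onto PI5P4Kalpha and substrate in HEPES pH 7.4 buffer with EGTA, CHAPS and 5% DMSO. ATP (5 microM final) started the reaction, which ran 60 minutes at room temperature before ADP-Glo detection.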
# Pol iota inh: blocks human DNA polymerase iota activity. Q9UNA4. Pol iota fluorescent replication assay, 10 min. Potency, µM (series often up to 115 µM), inactives show at the highest dose activity, negative = inhibition, usual class: inhibitors. 1% of 390,000 active. AID 588590; further: potency means the concentration at half of the fitted maximal effect
# Target sequence (Q9UNA4 whole entry, looked up): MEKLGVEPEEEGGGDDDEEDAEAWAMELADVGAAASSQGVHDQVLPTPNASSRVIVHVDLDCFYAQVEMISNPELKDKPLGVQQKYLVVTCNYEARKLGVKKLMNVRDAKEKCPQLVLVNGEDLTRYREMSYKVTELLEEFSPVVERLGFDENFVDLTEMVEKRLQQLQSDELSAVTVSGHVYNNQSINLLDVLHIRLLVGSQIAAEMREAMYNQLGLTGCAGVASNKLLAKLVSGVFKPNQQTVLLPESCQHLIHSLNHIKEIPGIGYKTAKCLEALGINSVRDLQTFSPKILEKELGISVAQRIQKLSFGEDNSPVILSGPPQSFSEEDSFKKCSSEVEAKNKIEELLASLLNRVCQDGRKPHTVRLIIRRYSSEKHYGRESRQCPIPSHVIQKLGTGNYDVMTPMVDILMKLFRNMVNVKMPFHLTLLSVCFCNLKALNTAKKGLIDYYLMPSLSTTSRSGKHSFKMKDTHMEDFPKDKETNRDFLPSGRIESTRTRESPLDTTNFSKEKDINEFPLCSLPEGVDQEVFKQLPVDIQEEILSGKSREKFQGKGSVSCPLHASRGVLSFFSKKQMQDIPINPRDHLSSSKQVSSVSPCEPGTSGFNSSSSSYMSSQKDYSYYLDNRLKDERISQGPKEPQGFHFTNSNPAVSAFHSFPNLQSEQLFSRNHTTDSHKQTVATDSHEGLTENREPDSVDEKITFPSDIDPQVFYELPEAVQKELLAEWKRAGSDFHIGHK
#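 Pol iota at 10 nM preincubated 15 min with compounds at room temperature; reaction started with fluorescent substrate, 50 nM final. Fluorescence read kinetically at 0 and 10 min; buffer-only wells as negative control.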
# 12-LOX inh: ALOX12 (human) lipoxygenase inhibition; purified 12hLO, xylenol orange hydroperoxide absorbance; Potency, µM (doses to about 108 µM), without a hit: at the top dose activity change, negative = inhibition, most hits filed as inhibitors; 1.1% of 580,000 active; AID 1671190; further: potency means the concentration at half of the fitted maximal effect; on the % scale 0 is the no-effect control and ±100 the full control effect
#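 Purified human 12hLO at 150 nM in 25 mM Hepes, 0.01% Triton X-100, pH 7.0, preincubated 15 min at room temperature with compound. Reaction started with 40 uM arachidonic acid, 30 min at room temperature. Hydroperoxide measured by Fe-xylenol orange, 573/405 nm absorbance ratio.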
# * marks the source's active call; other numbers are inactive results; i = inactive; ? = inconclusive; nt = no result given; ! = not confirmed by another sample; [ ] = remark or other dose. Only some compounds are listed: those with a hit (about 2.9% of all), similar ones and a draw of the others. Unless noted, the call rests on the fitted dose curve; in most records, active means well fitted inhibition curve with a large enough effect; inconclusive means small, poorly fitted or top-dose-only effect, or another doubt; inactive means no such curve, though single readings can be large or run the other way.
SMILES,POLH inh,POLK inh,POLB inh,PI5P4Ka inh,Pol iota inh,12-LOX inh
O=C(COc1ccccc1[N+](=O)[O-])Nc1cc(Cl)ccc1C(=O)O,-3%,-20%,16%,-55*,-16%,-23%
COc1cccc(-n2c(-c3ccccc3F)nc3c(cnn3-c3ccc(C)cc3)c2=O)c1,-10%,-16%,5%,nt,16µM*,0%
COc1cccc(NC(=O)CN2C(=O)NC(c3ccc(C)cc3)C3=C2COC3=O)c1 (centres undefined),nt,nt,nt,nt,nt,18%
Cc1ccc(S(=O)(=O)N2[C@@H](c3ccc(C(C)(C)C)cc3)C(C(=O)O)=CC[C@H]2c2ccc(Cl)c(Cl)c2)cc1,0%,-29%,nt,0,-6%,35µM*
Cc1cc(C)c2cccc(C)c2n1,nt,nt,nt,nt,nt,12%
CC1(C)Nc2ccc(O)cc2-c2c1ssc2=S,-18%,-5%,4%,?,-11%,45µM*
CC(C)CC(NC(=O)Cn1cnc(C#N)n1)c1ccccc1 (centres undefined),nt,nt,nt,nt,nt,73%
COc1ncccc1Nc1cnc2ccc(N(C)Cc3ccc(F)cc3)nn12,nt,nt,nt,nt,nt,12%[176 µM]
CCC(C)(C)c1ccc2c(C(=O)N3C[C@H](N)C[C@H]3C(=O)NC)csc2c1,nt,nt,nt,nt,nt,13µM*
CSc1nsc(SCC(=O)Nc2ccc(C(=O)O)cc2)n1,-3%,1%,-21%,-51*,-3%,-5%
O=C(O)c1cc2ccc(OCc3ccccc3)cc2[nH]1,nt,nt,nt,nt,nt,14%
O=C(O)c1sc(C(=O)O)c(-c2ccccc2)c1-c1ccccc1,-8%,nt,nt,?,nt,?
O=c1c(Cl)c(N2CCCC(C(F)(F)F)C2)cnn1-c1ccccc1 (centres undefined),nt,nt,nt,nt,nt,12%
CNC(=O)N/C=C(/C#N)C(=O)OC,nt,nt,nt,nt,nt,2%
COc1ccc(N=C2NC(=O)/C(=C/c3ccco3)S2)cc1,-13%,-20%,?,-27,?,?
C/C=C(/C(=C/C)c1ccc(O)cc1)c1ccc(O)cc1,-10%,-12%,-1%,1,-9%,50µM*!
CC(C)C(NC(=O)COc1ccc2ccccc2c1)C(=O)N/N=C/C=C/c1ccccc1 (centres undefined),-14%,-6%,3%,nt,-7%,8.9µM*
O=[N+]([O-])C(=C1Nc2ccccc2N1)C(Cl)=C(Cl)Cl,11%,-13%,0%,-26,50µM*,?
CN(CCCNC(=O)c1cccnc1)CC(F)(F)F,nt,nt,nt,nt,nt,16%
O=C(Cn1c(=O)n(Cc2ccc(Cl)cc2)c(=O)c2cccnc21)Nc1ccccc1C(F)(F)F,1%,-1%,26%,nt,-7%,-2%
CCCCC1CCC(C(=O)OC(C)C(=O)Nc2ccc(NC(C)=O)cc2)CC1 (centres undefined),-8%,1%,-3%,0,21%,40µM*
COc1ccc(Cl)cc1NC(=O)CCc1ncc(-c2ccccc2F)o1,nt,nt,nt,nt,nt,-26%
COc1ccccc1CC(C#N)C(=O)Nc1ccccc1C (centres undefined),nt,nt,nt,nt,nt,2%
Cc1nc(NC2CCCC2)sc1C(=O)NCCC(C)C,nt,nt,nt,nt,nt,20µM*
Cc1ccccc1CNC(=O)Cc1nn(C)c(=O)c2ccccc12,nt,nt,nt,nt,nt,1%
SMILES,POLH inh,POLK inh,POLB inh,PI5P4Ka inh,Pol iota inh,12-LOX inh
Cc1cc(C)c2nc(-c3ccccn3)cc(C(=O)NCc3ccco3)c2c1,?,?,40µM*,?,?,?
CNc1ccnc(-c2ccccc2OC)n1,nt,2%[60.1 µM],nt,nt,nt,16µM*
CCOC(=O)c1sc(=S)n(-c2ccc(C)cc2)c1N,?,-1%,4%,-3,23%,?
O=C(COC(=O)Cc1ccc(S(=O)(=O)N2CCOCC2)s1)NCc1ccccc1,?,-21%,0%,-21,17%,64%
COc1cccc(/C=C2\SC(=S)N(N3C(=O)CCCC3=O)C2=O)c1,-21%,-5%,3%,5,?,?
S=C(NCCc1ccccc1)N/N=C/c1ccccc1Cl,-11%,-7%,25%,10,2%,40µM*
Cc1noc(C)c1-c1cc(NC2CCNCC2)ncn1,nt,-3%[60.1 µM],nt,nt,nt,22µM*
Cc1[nH][nH]c(=O)c1C(c1c(C)[nH][nH]c1=O)c1cn(Cc2ccc(Cl)c(Cl)c2)c2ccccc12,?,-2%,1%,?,2.5µM*,?
N=C1/C(=C\c2ccc(OC(=O)c3ccco3)cc2)C(=O)N=C2SC(N3CCCCC3)=NN12,?,?,-5%,-52*,?,5%
CCCc1c(C(=O)OCC)[nH]c2c1C(=O)CC(c1ccc(OCC)cc1)C2 (centres undefined),nt,nt,nt,nt,nt,9%
Cc1ccc(-c2nn(-c3cccc(F)c3)cc2CN2CCN(c3ccccn3)CC2)o1,-10%,-13%,20%,-1,7%,8.9µM*
Cc1ccc2c(c1)N(C(=O)CSc1nncn1C)C(C)(C)c1ssc(=S)c1-2,-3%,-6%,-11%,3,-2%,35µM*
Cc1cc(NC(=O)C2CC=CCC2C(=O)O)no1 (centres undefined),?,-15%,22µM*,1,-1%,-12%
CCOc1ccc(NC(=O)CSc2nc(NS(=O)(=O)c3ccc(C)cc3)cc(=O)[nH]2)cc1,-18%,40µM*,3%,-8,22µM*,-24%
CC(=O)C(C(C)=O)C(NC(=O)c1cccnc1)(C(F)(F)F)C(F)(F)F,-8%,-9%,3%,-63*,-2%,0%
Cc1c(CC(=O)N2CCN(C(=O)C3COc4ccccc4O3)CC2)c(=O)oc2cc(O)c(Cl)cc12 (centres undefined),?,-16%,-11%,-51*,22%,-5%
Cc1cc(F)ccc1NC(=O)c1ccn(Cn2nnc(-c3ccccc3)n2)n1,nt,nt,nt,nt,nt,-27%
COCCN(C(=O)COC(=O)Cc1cccc2ccccc12)c1c(N)n(Cc2ccccc2)c(=O)[nH]c1=O,-21%,-10%,36%,-1,24%,-13%
COc1ccc(-c2cc3c(=O)n(CC(=O)Nc4cc(C)ccc4C)ccn3n2)cc1,nt,-7%[60.1 µM],45µM*,nt,11%,?
O=C(COc1ccc(-c2ccccc2)cc1)NNC(=O)Nc1ccc(F)cc1F,?,-2%,8.9µM*,-16,12%,-14%
Cc1cc(O)ccc1N=Cc1c(C(F)(F)F)[nH][nH]c1=O,-1%,-5%,14µM*,-22,8.9µM*,-28%
COc1ccc(-c2cc(C(F)(F)F)nc(N3CCN(Cc4ccccc4)CC3)n2)cc1,nt,nt,nt,nt,nt,-28%
N#Cc1nc(C2CC2)oc1N1CCN(C(=O)NCC2CC2)CC1,nt,nt,nt,nt,nt,24%
CC1=C(C(=O)OC(C)C)C(c2ccco2)NC(=O)N1 (centres undefined),?,-13%,50µM*,?,?,i
CCOc1cc(N2CCOCC2)c(OCC)cc1NS(=O)(=O)c1ccc(Cl)s1,0%,-15%,-80%,8,28µM*,?
O=S(=O)(N[C@H]1[C@H](O)[C@H](O)C[C@@H]1c1ccc(C(F)(F)F)cc1)c1ccc(F)cc1,nt,nt,nt,nt,nt,2%[176 µM]
Cc1cc(C)c2c(CC(=O)Nc3ccc(C)c(C)c3)coc2c1,nt,nt,nt,nt,nt,-18%
